# Results filed as inconclusive are left out. Activity calls are given as the source filed them. Calls follow the shape of the dose curve; as a rule, active = well fitted curve in the direction sought with a large enough effect; inconclusive = small, poorly fitted or top-dose-only effect, or another doubt; inactive = no such curve, though single readings can be large; an effect the other way counts as inactive or inconclusive.
# How the values were obtained:
# [1] = Quantitative High-Throughput drug screen in 47 multiple myeloma cell lines against the NCATS MIPE library collection: KHM11_PLB cell viability assay (AID 1918962); also: nearly all actives have a fitted effect of over 35% in size
# Method in brief: (§1)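 qHTS of the MIPE 4.0 collection: 500 myeloma cells/well, 48 h drug exposure at 37C in 5% CO2, then CellTiter-Glo for 5 min at room temperature before luminescence reading.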
# [2] = Quantitative High-Throughput drug screen in 47 multiple myeloma cell lines against the NCATS MIPE library collection: JIM3_ECACC cell viability assay (AID 1918963; also: nearly all actives have a fitted effect of over 35% in size)
# Method in brief: as §1
# [3] = Quantitative High-Throughput drug screen in 47 multiple myeloma cell lines against the NCATS MIPE library collection: JIM1_ECACC cell viability assay (AID 1918964)
# Method in brief: (§2)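 Relative luminescence from CellTiter-Glo served as the viability signal, referenced to DMSO-treated (100%) and cell-free medium (0%) controls. Treatment lasted 48 hours at 37C with 500 cells per well.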
# [4] = Quantitative High-Throughput drug screen in 47 multiple myeloma cell lines against the NCATS MIPE library collection: JJN3_DSMZ cell viability assay (AID 1918966; also: nearly all actives have a fitted effect of over 50% in size)
# Method in brief: as §2
# [5] = Quantitative High-Throughput drug screen in 47 multiple myeloma cell lines against the NCATS MIPE library collection: Karpas25_ECACC cell viability assay (AID 1918968; also: nearly all actives have a fitted effect of over 35% in size)
# Method in brief: as §2
# [6] = Quantitative High-Throughput drug screen in 47 multiple myeloma cell lines against the NCATS MIPE library collection: KMS27_JCRB cell viability assay (AID 1918970); also: nearly all actives have a fitted effect of over 30% in size
# Method in brief: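 CellTiter-Glo luminescence after 48 h drug exposure at 37 °C; 500 cells/well, 1536-well format, pin-tool compound addition; DMSO = 100%, media-only = 0% viability.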
# [7] = Quantitative High-Throughput drug screen in 47 multiple myeloma cell lines against the NCATS MIPE library collection: KMS12PE_JCRB cell viability assay (AID 1918972); also: nearly all actives have a fitted effect of over 30% in size
# Method in brief: (§3)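 Luminescent ATP measurement with CellTiter-Glo gives viability, scaled between DMSO-only wells (100%) and media-only wells (0%). Cells, 500 per well, faced library compounds for 48 hours at 37C.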
# [8] = Quantitative High-Throughput drug screen in 47 multiple myeloma cell lines against the NCATS MIPE library collection: KMS20_JCRB cell viability assay (AID 1918973); also: nearly all actives have a fitted effect of over 45% in size
# Method in brief: as §2
# [9] = Quantitative High-Throughput drug screen in 47 multiple myeloma cell lines against the NCATS MIPE library collection: KMS21BM_JCRB cell viability assay (AID 1918974); conditions: ATP luminescence, 48 h; viability: at 45.8 µM (top of the series) unless noted
# Method in brief: as §2
# [10] = Quantitative High-Throughput drug screen in 47 multiple myeloma cell lines against the NCATS MIPE library collection: MMM1_PLB cell viability assay (AID 1918976); also: nearly all actives have a fitted effect of over 35% in size
# Method in brief: (§4)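 qHTS format: cells plated (500/well), pin-dosed with MIPE 4.0 compounds, kept 48 h at 37 °C. Readout was CellTiter-Glo luminescence, median RLU.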
# [11] = Quantitative High-Throughput drug screen in 47 multiple myeloma cell lines against the NCATS MIPE library collection: MOLP8_DSMZ cell viability assay (AID 1918977); also: nearly all actives have a fitted effect of over 45% in size
# Method in brief: as §4
# [12] = Quantitative High-Throughput drug screen in 47 multiple myeloma cell lines against the NCATS MIPE library collection: MM1S_ATCC cell viability assay (AID 1918980); also: nearly all actives have a fitted effect of over 45% in size
# Method in brief: as §4
# [13] = Quantitative High-Throughput drug screen in 47 multiple myeloma cell lines against the NCATS MIPE library collection: MM1R_ATCC cell viability assay (AID 1918981); also: nearly all actives have a fitted effect of over 35% in size
# Method in brief: as §4
# [14] = Quantitative High-Throughput drug screen in 47 multiple myeloma cell lines against the NCATS MIPE library collection: KMS26_JCRB cell viability assay (AID 1918975); also: nearly all actives have a fitted effect of over 45% in size
# Method in brief: (§5)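 Steps: seed 500 cells per well; pin-transfer MIPE 4.0 library; incubate 48 h at 37C, 5% CO2, humidified; add CellTiter-Glo, 5 min room temperature; read luminescence.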
# [15] = Quantitative High-Throughput drug screen in 47 multiple myeloma cell lines against the NCATS MIPE library collection: NCIH929_DSMZ cell viability assay (AID 1918978); also: nearly all actives have a fitted effect of over 35% in size
# Method in brief: as §4
# [16] = Quantitative High-Throughput drug screen in 47 multiple myeloma cell lines against the NCATS MIPE library collection: OCIMY1_PLB cell viability assay (AID 1918979); also: nearly all actives have a fitted effect of over 35% in size
# Method in brief: as §4
# [17] = Quantitative High-Throughput drug screen in 47 multiple myeloma cell lines against the NCATS MIPE library collection: LP1_DSMZ cell viability assay (AID 1918982); also: nearly all actives have a fitted effect of over 35% in size
# Method in brief: as §4
# [18] = Quantitative High-Throughput drug screen in 47 multiple myeloma cell lines against the NCATS MIPE library collection: INA6_PLB cell viability assay (AID 1918965; also: nearly all actives have a fitted effect of over 55% in size)
# Method in brief: as §3
# [19] = Quantitative High-Throughput drug screen in 47 multiple myeloma cell lines against the NCATS MIPE library collection: H1112_PLB cell viability assay (AID 1918967; also: nearly all actives have a fitted effect of over 30% in size)
# Method in brief: as §2
# [20] = Quantitative High-Throughput drug screen in 47 multiple myeloma cell lines against the NCATS MIPE library collection: KMS12BM_JCRB cell viability assay (AID 1918971); also: nearly all actives have a fitted effect of over 35% in size
# Method in brief: as §5
# Potency is read from the fitted curve at half-maximal effect.
SMILES,Potency [1],Potency [2],Potency [3],Potency [4],Potency [5],Potency [6],Potency [7],Potency [8],Potency [9],Potency [10],Potency [11],Potency [12],Potency [13],Potency [14],Potency [15],Potency [16],Potency [17],Potency [18],Potency [19],Potency [20]
CC(C)NCC(O)c1ccc(O)c(O)c1 (centres undefined),inactive,inactive,13.2 µM (active),20.9 µM (active),0.0418 µM (active),1.18 µM (active),5.26 µM (active),1.18 µM (active),0.372 µM (active),7.43 µM (active),23.5 µM (active),0.166 µM (active),4.18 µM (active),,,,,,,
O=C1N(c2ccccc2)c2ccccc2C1(Cc1ccncc1)Cc1ccncc1,inactive,inactive,,inactive,inactive,inactive,inactive,0.001 µM (active),,,,,26.4 µM (active),37.2 µM (active),inactive,inactive,inactive,,,
Nc1nc2c(ncn2COC(CO)CO)c(=O)[nH]1,20.9 µM (active),2.64 µM (active),20.9 µM (active),20.9 µM (active),2.64 µM (active),10.5 µM (active),14.8 µM (active),1.05 µM (active),,23.5 µM (active),,,20.9 µM (active),20.9 µM (active),9.35 µM (active),18.7 µM (active),23.5 µM (active),1.32 µM (active),26.4 µM (active),18.7 µM (active)
NC(CO)C(=O)NNCc1ccc(O)c(O)c1O (centres undefined),inactive,inactive,,11.8 µM (active),inactive,inactive,inactive,,,7.43 µM (active),10.5 µM (active),,11.8 µM (active),33.2 µM (active),inactive,26.4 µM (active),20.9 µM (active),inactive,,20.9 µM (active)
CNCCCC12CCC(c3ccccc31)c1ccccc12,26.4 µM (active),20.9 µM (active),,20.9 µM (active),23.5 µM (active),20.9 µM (active),10.5 µM (active),13.2 µM (active),11.8 µM (active),20.9 µM (active),,16.6 µM (active),29.6 µM (active),20.9 µM (active),,20.9 µM (active),20.9 µM (active),16.6 µM (active),,23.5 µM (active)
Cc1ccc(C(=O)Nc2ccc(S(=O)(=O)O)c3cc(S(=O)(=O)O)cc(S(=O)(=O)O)c23)cc1NC(=O)c1cccc(NC(=O)Nc2cccc(C(=O)Nc3cc(C(=O)Nc4ccc(S(=O)(=O)O)c5cc(S(=O)(=O)O)cc(S(=O)(=O)O)c45)ccc3C)c2)c1,inactive,16.6 µM (active),inactive,inactive,inactive,inactive,inactive,,inactive,0.0372 µM (active),inactive,,inactive,,inactive,inactive,inactive,4.69 µM (active),,inactive
CN(C)C(=O)C(CCN1CCC(O)(c2ccc(Cl)cc2)CC1)(c1ccccc1)c1ccccc1,18.7 µM (active),20.9 µM (active),,18.7 µM (active),18.7 µM (active),inactive,inactive,14.8 µM (active),,16.6 µM (active),,20.9 µM (active),20.9 µM (active),16.6 µM (active),23.5 µM (active),,,18.7 µM (active),,
CN(C)CCCN1c2ccccc2CCc2ccc(Cl)cc21,3.32 µM (active),4.69 µM (active),9.35 µM (active),,0.743 µM (active),14.8 µM (active),11.8 µM (active),1.87 µM (active),,20.9 µM (active),,0.743 µM (active),1.48 µM (active),1.66 µM (active),0.469 µM (active),,,,,18.7 µM (active)
COc1ccc(C2CNC(=O)C2)cc1OC1CCCC1 (centres undefined),,inactive,inactive,,,inactive,inactive,inactive,,,inactive,,inactive,inactive,inactive,inactive,inactive,,,inactive
COc1ccccc1OCCNCC(O)COc1cccc2[nH]c3ccccc3c12 (centres undefined),inactive,,,,inactive,,,,,,,,26.4 µM (active),23.5 µM (active),,inactive,,,,
N[C@@H](Cc1c[nH]c2ccc(O)cc12)C(=O)O,inactive,,inactive,,,inactive,inactive,,,18.7 µM (active),,,inactive,inactive,inactive,inactive,inactive,inactive,inactive,
CN1CCN(CCCN2c3ccccc3Sc3ccc(Cl)cc32)CC1,,23.5 µM (active),3.32 µM (active),18.7 µM (active),5.26 µM (active),16.6 µM (active),8.33 µM (active),8.33 µM (active),6.62 µM (active),26.4 µM (active),,9.35 µM (active),26.4 µM (active),26.4 µM (active),29.6 µM (active),inactive,,14.8 µM (active),20.9 µM (active),16.6 µM (active)
CC(C(=O)O)c1cccc(C(=O)c2ccccc2)c1 (centres undefined),18.7 µM (active),,,,13.2 µM (active),,inactive,,,0.833 µM (active),inactive,2.96 µM (active),23.5 µM (active),,13.2 µM (active),inactive,inactive,,,
COc1cc2nc(N(C)CCCNC(=O)C3CCCO3)nc(N)c2cc1OC (centres undefined),inactive,inactive,,,inactive,,inactive,inactive,,,,inactive,,,inactive,,,,inactive,
Nc1c2c(nc3ccccc13)CCCC2,,inactive,inactive,5.26 µM (active),inactive,inactive,inactive,,,,,11.8 µM (active),,,inactive,inactive,inactive,,,

# From PubChem BioAssay (NCATS)
